From PubChem BioAssay (EPA / NIEHS)
Values joined by “and” are separate entries in the source; they are usually repeats but may differ in a detail not shown here. Identical values can stand only once. More than one record can exist for a structure, and the calls need not agree. Active and inactive are the calls of the source. The calls were made as follows: active = hit-call score of the fitted dose curve at least 0.9, where 1 is the maximum; inactive = score below 0.9.

How the values were obtained:
[1] = ATG_E_Box_CIS: Attagene CIS-FACTORIAL HepG2 Assay for human Enhancer Box (E-box) (AID 2282936); settings: HepG2 E-box cis-reporter transcription, actives raise or lower the signal
Outline: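 E-box-driven reporter transcripts measured in transiently transfected HepG2 after 24 h exposure: RNA reverse-transcribed, PCR-amplified, fluorescently labelled, digested and resolved by capillary electrophoresis. Gain or loss relative to DMSO.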

[2] = ATG_M_61_CIS: Attagene CIS-FACTORIAL HepG2 Assay for M61 Transcription Factor (Internal Marker) (AID 2282937); settings: HepG2 Attagene CIS-FACTORIAL M61 internal marker reporter; actives raise or lower the signal
Outline: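 This endpoint serves as an internal background control within a multiplexed HepG2 cis-reporter panel. Cells are exposed for 24 h; reporter mRNA is amplified, fluorescently labelled and sized by capillary electrophoresis, with DMSO as negative control.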

[3] = ATG_EGR_CIS: Attagene CIS-FACTORIAL HepG2 Assay for human Early Growth Response 1 (EGR1) (AID 2282938); settings: HepG2 Attagene CIS-FACTORIAL EGR reporter mRNA; actives raise or lower the signal
Outline: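 HepG2, transient MRTU transfection (cis promoters), 24 h compound. RNA → RT (oligo-dT) → PCR → 6-FAM labelling → HpaI cut → CE fluorescence. Bidirectional fit, DMSO baseline.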

[4] = ATG_M_19_CIS: Attagene CIS-FACTORIAL HepG2 Assay for M19 Transcription Factor (Internal Marker) (AID 2282939); settings: HepG2 Attagene CIS-FACTORIAL M19 internal marker reporter; actives raise or lower the signal
Outline: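 Transfect HepG2 with MRTU reporter library → dose chemical, 24 h → isolate total RNA, reverse-transcribe with oligo(dT) → PCR, 6-FAM label, HpaI cut (2 h, 37 C) → capillary electrophoresis. Bidirectional fit vs DMSO.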

[5] = ATG_Ets_CIS: Attagene CIS-FACTORIAL HepG2 Assay for human Erythroblast Transformation Specific (ETS) (AID 2282941); settings: HepG2 ETS cis-reporter transcription, actives raise or lower the signal
Outline: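 Multiplexed reporter transcript profiling: HepG2, 24 h treatment, total RNA to cDNA, PCR, 6-FAM labelling, HpaI cut, capillary electrophoresis. Gain- or loss-of-signal fitted against DMSO.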

[6] = biological target: Hepatocyte nuclear factor 3-beta (Homo sapiens) (UniProt Q9Y261); experiment: ATG_FoxA2_CIS: Attagene CIS-FACTORIAL HepG2 Assay for human Forkhead box A2 (FOXA2) (AID 2282942); settings: HepG2 cis-reporter transcription factor activity, 24 h; actives raise or lower the signal
Outline: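 Cells: HepG2, transient multiplex reporter transfection. Exposure 24 h. Detection: reporter-specific RT-PCR, fluorescent labelling, restriction digest, capillary electrophoresis. Analysis: bidirectional curve fit, DMSO as negative control.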

[7] = ATG_GATA_CIS: Attagene CIS-FACTORIAL HepG2 Assay for human GATA Binding Protein (AID 2282944); settings: HepG2 GATA cis-element reporter, Attagene multiplex mRNA; actives raise or lower the signal
Outline: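 Transient MRTU transfection, HepG2, 24 h compound exposure. Total RNA → oligo(dT) RT → PCR → 6-FAM primer extension → HpaI cut → CE. Bidirectional fit vs DMSO.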

[8] = ATG_GLI_CIS: Attagene CIS-FACTORIAL HepG2 Assay for human Zinc Finger Protein GLI1 (AID 2282945); settings: HepG2, Attagene cis-factorial reporter mRNA, GLI element; actives raise or lower the signal
Outline: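 Bidirectional curve fits relative to DMSO, using reporter mRNA levels from RT-PCR plus capillary electrophoresis. Cells were HepG2 transiently carrying cis-regulated reporter constructs, harvested 24 h after dosing.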

[9] = biological target: Bile acid receptor (Homo sapiens) (UniProt Q96RI1); experiment: ATG_IR1_CIS: Attagene CIS-FACTORIAL HepG2 Assay for human Nuclear Receptor Subfamily 1 Group H Member 4 (NR1H4), IR1 submotif (AID 2282946); settings: IR1 reporter transcription, actives raise or lower the signal
Outline: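 HepG2 cells transiently transfected with multiplexed cis-element reporter units read endogenous transcription factor activity. After 24 h compound exposure, reporter mRNA was quantified by RT-PCR, fluorescent labelling, HpaI digestion and capillary electrophoresis; bidirectional fitting versus DMSO baseline.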

[10] = ATG_GRE_CIS: Attagene CIS-FACTORIAL HepG2 Assay for human Glucocorticoid Response Elements (GRE) (AID 2282947); settings: HepG2 GRE cis-reporter, Attagene multiplex mRNA; actives raise or lower the signal
Outline: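 Reporter transcripts read by RT-PCR with capillary electrophoresis fluorescence after a 24 h chemical exposure of HepG2 cells transiently transfected with multiple cis-element reporter units. Gain or loss fitted against DMSO.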

[11] = ATG_ISRE_CIS: Attagene CIS-FACTORIAL HepG2 Assay for human Interferon Regulatory Factor 1 (IRF1) binding to an Interferon-Stimulated Response Element (ISRE) (AID 2282948); settings: HepG2 ISRE cis-reporter (Attagene), mRNA transcription readout; actives raise or lower the signal
Outline: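 Signal reflects induction or loss of ISRE-linked reporter mRNA in transiently transfected HepG2 cells after a 24 h treatment, detected by fluorescent RT-PCR fragments on capillary electrophoresis and normalised to DMSO.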

[12] = ATG_M_32_CIS: Attagene CIS-FACTORIAL HepG2 Assay for M32 Transcription Factor (Internal Marker) (AID 2282949); settings: HepG2 Attagene cis-factorial M32 reporter, mRNA; actives raise or lower the signal;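 also: background control marker of the multiplexed CIS panel rather than a real target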
Outline: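 HepG2 transfectants (cis-regulated reporter transcription units) dosed 24 h. Reporter mRNA by RT-PCR plus CE, analysed as gain or loss relative to DMSO.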

[13] = biological target: Hypoxia-inducible factor 1-alpha (Homo sapiens) (UniProt Q16665); experiment: ATG_HIF1a_CIS: Attagene CIS-FACTORIAL HepG2 Assay for human Hypoxia Inducible Factor 1 (HIF1A) (AID 2282951); settings: HepG2 Attagene cis-factorial HIF1a reporter transcription; actives raise or lower the signal
Outline: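 HepG2, transient cis-reporter library, 24 h dosing. RNA → RT (oligo dT) → PCR → 6-FAM primer extension → HpaI → CE. Bidirectional curve fit vs DMSO.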

[14] = biological target: Hepatocyte nuclear factor 6 (Homo sapiens) (UniProt Q9UBC0); experiment: ATG_HNF6_CIS: Attagene CIS-FACTORIAL HepG2 Assay for human Hepatocyte Nuclear Factor 6 (HNF6) (AID 2282952); settings: HepG2 Attagene cis-factorial HNF6 reporter transcription; actives raise or lower the signal
Outline: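 Endogenous transcription factor activity in human HepG2 liver cells was captured through cis-regulated reporter constructs. After 24 h treatment, reporter mRNA was measured by RT-PCR with capillary electrophoresis, and activity was fitted in both directions relative to DMSO.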

[15] = biological target: Heat shock factor protein 1 (Homo sapiens) (UniProt Q00613); experiment: ATG_HSE_CIS: Attagene CIS-FACTORIAL HepG2 Assay for human Heat Shock Transcription Factor 1 (HSE) (AID 2282953); settings: HepG2 HSE cis-reporter, Attagene RNA transcription; actives raise or lower the signal
Outline: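 HepG2, transient MRTU transfection, cis-promoter reporters (endogenous TF activity). 24 h compound. RNA → oligo(dT) RT → PCR → 6-FAM primer extension → HpaI cut → CE. Bidirectional fit vs DMSO.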

[16] = ATG_MRE_CIS: Attagene CIS-FACTORIAL HepG2 Assay for human Metal Responsive Element (MRE) (AID 2282954); settings: HepG2 MRE cis-reporter transcription, Attagene multiplex; actives raise or lower the signal
Outline: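 Endogenous MRE-dependent transcription read as reporter mRNA in transiently transfected human HepG2 cells at 24 h. RNA reverse-transcribed, PCR-amplified, labelled and resolved by capillary electrophoresis; gain or loss relative to DMSO.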

[17] = ATG_PBREM_CIS: Attagene CIS-FACTORIAL HepG2 Assay for human Phenobarbital-responsive Enhancer Module (PBREM) (AID 2282955); settings: HepG2 PBREM cis-reporter, Attagene multiplexed transcription; actives raise or lower the signal
Outline: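 HepG2, transient MRTU transfection, 24 h dosing; RNA → oligo(dT) RT → PCR → 6-FAM extension → HpaI → CE. Bidirectional fit vs DMSO.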

[18] = ATG_ERE_CIS: Attagene CIS-FACTORIAL HepG2 Assay for Estrogen Response Element (ERE) (AID 2282940); settings: HepG2 ERE cis-reporter, Attagene RNA transcript; actives raise or lower the signal
Outline: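 Transient MRTU transfection of human HepG2; cis-element promoters; 24 h dosing; total RNA → RT (oligo dT) → PCR → 6-FAM primer extension → HpaI digest → CE fluorescence. Bidirectional fit, DMSO baseline.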

[19] = ATG_M_06_CIS: Attagene CIS-FACTORIAL HepG2 Assay for M06 Transcription Factor (Internal Marker) (AID 2282950); settings: HepG2 Attagene CIS-FACTORIAL M06 internal marker reporter; actives raise or lower the signal
Outline: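 Read-out is fluorescence of labelled reporter cDNA fragments resolved by capillary electrophoresis after RT-PCR. Cells: HepG2 carrying transfected cis-promoter reporter units, treated 24 h. Gain or loss of signal fitted relative to DMSO.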

Hypoxia-inducible factor 1-alpha (Homo sapiens), sequence (Q16665 whole entry, looked up): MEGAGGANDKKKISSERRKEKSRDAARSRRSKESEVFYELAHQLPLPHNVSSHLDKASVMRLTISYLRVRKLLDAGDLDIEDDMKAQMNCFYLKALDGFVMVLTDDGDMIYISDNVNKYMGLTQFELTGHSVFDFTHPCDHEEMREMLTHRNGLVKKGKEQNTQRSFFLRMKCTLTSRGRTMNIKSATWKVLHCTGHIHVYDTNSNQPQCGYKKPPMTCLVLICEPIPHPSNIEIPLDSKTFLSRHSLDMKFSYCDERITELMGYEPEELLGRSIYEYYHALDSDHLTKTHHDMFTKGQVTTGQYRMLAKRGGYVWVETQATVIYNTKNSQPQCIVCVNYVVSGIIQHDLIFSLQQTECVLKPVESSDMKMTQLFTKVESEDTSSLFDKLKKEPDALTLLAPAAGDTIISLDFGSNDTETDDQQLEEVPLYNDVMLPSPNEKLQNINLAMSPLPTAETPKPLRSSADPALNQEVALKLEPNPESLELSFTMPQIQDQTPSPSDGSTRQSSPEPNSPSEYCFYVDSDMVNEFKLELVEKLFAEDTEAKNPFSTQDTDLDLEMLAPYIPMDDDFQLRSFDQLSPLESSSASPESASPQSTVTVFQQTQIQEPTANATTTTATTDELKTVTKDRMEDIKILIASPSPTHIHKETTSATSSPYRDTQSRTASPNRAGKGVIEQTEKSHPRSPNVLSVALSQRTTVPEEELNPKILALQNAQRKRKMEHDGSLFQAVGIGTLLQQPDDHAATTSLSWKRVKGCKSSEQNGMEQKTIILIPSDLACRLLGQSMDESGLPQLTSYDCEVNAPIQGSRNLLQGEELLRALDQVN
Bile acid receptor (Homo sapiens), sequence (Q96RI1 whole entry, looked up): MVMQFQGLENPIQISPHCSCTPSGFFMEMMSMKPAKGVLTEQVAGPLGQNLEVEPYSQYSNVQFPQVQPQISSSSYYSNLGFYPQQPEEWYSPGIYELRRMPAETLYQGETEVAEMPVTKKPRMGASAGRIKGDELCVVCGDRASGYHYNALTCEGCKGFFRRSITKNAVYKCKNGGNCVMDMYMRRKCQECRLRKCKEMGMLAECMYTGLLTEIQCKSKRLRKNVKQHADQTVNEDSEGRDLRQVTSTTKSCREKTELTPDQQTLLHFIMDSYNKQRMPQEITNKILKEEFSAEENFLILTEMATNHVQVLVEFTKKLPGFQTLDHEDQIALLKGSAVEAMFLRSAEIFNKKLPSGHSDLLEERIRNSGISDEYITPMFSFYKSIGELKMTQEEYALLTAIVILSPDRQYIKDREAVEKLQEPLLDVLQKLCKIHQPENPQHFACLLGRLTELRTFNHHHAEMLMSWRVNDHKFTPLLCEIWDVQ
Hepatocyte nuclear factor 3-beta (Homo sapiens), sequence (Q9Y261 whole entry, looked up): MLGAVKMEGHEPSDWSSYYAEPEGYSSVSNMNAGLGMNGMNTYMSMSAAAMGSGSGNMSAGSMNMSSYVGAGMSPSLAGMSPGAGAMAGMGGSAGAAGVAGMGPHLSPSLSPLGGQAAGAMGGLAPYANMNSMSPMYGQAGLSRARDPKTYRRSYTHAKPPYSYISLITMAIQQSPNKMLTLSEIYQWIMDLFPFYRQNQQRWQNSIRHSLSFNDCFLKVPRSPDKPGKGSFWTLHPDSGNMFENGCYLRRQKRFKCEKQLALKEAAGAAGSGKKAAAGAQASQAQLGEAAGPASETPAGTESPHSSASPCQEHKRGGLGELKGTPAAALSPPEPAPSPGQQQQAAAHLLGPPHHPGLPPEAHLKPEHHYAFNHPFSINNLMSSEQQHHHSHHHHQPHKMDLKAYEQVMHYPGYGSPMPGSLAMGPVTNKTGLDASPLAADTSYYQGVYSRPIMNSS
Heat shock factor protein 1 (Homo sapiens), sequence (Q00613 whole entry, looked up): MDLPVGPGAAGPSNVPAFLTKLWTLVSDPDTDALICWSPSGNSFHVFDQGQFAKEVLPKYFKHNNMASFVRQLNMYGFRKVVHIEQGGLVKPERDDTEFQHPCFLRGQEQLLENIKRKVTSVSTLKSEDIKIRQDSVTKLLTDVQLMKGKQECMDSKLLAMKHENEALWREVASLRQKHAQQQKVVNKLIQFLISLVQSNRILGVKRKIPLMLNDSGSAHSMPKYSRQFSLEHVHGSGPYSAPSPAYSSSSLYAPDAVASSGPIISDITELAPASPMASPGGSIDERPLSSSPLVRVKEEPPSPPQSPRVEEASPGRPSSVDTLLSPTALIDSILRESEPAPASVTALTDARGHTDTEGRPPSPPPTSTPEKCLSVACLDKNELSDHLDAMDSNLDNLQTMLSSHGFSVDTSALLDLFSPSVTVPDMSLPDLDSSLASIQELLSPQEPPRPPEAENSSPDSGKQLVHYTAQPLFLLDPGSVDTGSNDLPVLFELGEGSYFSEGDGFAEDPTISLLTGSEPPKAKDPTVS
Hepatocyte nuclear factor 6 (Homo sapiens), sequence (Q9UBC0 whole entry, looked up): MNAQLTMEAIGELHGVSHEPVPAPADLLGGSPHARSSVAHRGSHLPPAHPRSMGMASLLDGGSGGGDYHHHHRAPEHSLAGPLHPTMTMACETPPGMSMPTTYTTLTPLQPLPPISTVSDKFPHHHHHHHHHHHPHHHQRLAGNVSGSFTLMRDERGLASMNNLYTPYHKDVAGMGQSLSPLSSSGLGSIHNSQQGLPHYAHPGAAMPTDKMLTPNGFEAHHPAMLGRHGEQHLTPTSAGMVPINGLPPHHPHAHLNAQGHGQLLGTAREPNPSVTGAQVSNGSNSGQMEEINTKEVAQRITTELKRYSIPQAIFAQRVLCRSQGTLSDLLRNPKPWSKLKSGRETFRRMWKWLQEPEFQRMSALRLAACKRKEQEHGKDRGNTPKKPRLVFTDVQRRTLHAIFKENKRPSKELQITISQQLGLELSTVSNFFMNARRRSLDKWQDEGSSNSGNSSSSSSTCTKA

C[C@]12CCC(=O)C=C1CC[C@@H]1[C@@H]2CC[C@@]2(C)[C@H]1CC[C@]2(C)O
outcome [1]: inactive
outcome [2]: inactive
outcome [3]: inactive
outcome [4]: inactive
outcome [5]: inactive
outcome [6]: inactive
outcome [7]: inactive
outcome [8]: inactive
outcome [9]: inactive
outcome [10]: inactive
outcome [11]: inactive
outcome [12]: inactive
outcome [13]: inactive
outcome [14]: inactive
outcome [15]: inactive
AC50 [16]: 132 µM (active) and 129 µM (active) and 79.4 µM (active)
outcome [16]: inactive
outcome [17]: inactive

Nc1ccc(-c2ccc(N)cc2)cc1
outcome [1]: inactive
outcome [2]: inactive
outcome [3]: inactive
outcome [4]: inactive
AC50 [18]: 33.2 µM (active)
outcome [5]: inactive
outcome [6]: inactive
outcome [7]: inactive
outcome [8]: inactive
outcome [10]: inactive
outcome [11]: inactive
outcome [12]: inactive
outcome [13]: inactive
outcome [14]: inactive
outcome [15]: inactive
outcome [16]: inactive
outcome [17]: inactive

Cc1cccc(C)c1N
outcome [1]: inactive
outcome [2]: inactive
outcome [3]: inactive
outcome [4]: inactive
outcome [18]: inactive
outcome [5]: inactive
outcome [6]: inactive
outcome [7]: inactive
outcome [8]: inactive
outcome [9]: inactive
outcome [10]: inactive
outcome [12]: inactive
outcome [19]: inactive
outcome [13]: inactive
outcome [14]: inactive
outcome [15]: inactive
outcome [16]: inactive

CCC(C)(CC)c1cc(NC(=O)c2c(OC)cccc2OC)on1
outcome [1]: inactive
outcome [2]: inactive
outcome [3]: inactive
outcome [4]: inactive
outcome [5]: inactive
outcome [6]: inactive
outcome [7]: inactive
outcome [8]: inactive
outcome [12]: inactive
AC50 [13]: 8.77 µM (active)
outcome [14]: inactive
outcome [15]: inactive
AC50 [16]: 14.4 µM (active)
AC50 [17]: 1.43 µM (active)

Sc1ccccc1
outcome [1]: inactive
outcome [2]: inactive
outcome [3]: inactive
outcome [4]: inactive
AC50 [18]: 27.1 µM (active) and 100 µM (active)
outcome [5]: inactive
outcome [6]: inactive
outcome [7]: inactive
outcome [8]: inactive
outcome [10]: inactive
outcome [12]: inactive
outcome [13]: inactive
outcome [14]: inactive
AC50 [15]: 160 µM (active)
outcome [15]: inactive
outcome [16]: inactive
outcome [17]: inactive

COc1ccc(O)c(C(C)(C)C)c1
outcome [1]: inactive
outcome [2]: inactive
AC50 [3]: 100 µM (active)
outcome [4]: inactive
outcome [18]: inactive
AC50 [5]: 111 µM (active)
outcome [6]: inactive
outcome [7]: inactive
outcome [8]: inactive
outcome [9]: inactive
outcome [10]: inactive
outcome [11]: inactive
outcome [12]: inactive
AC50 [13]: 52.6 µM (active)
outcome [14]: inactive
outcome [15]: inactive
AC50 [16]: 148 µM (active)
AC50 [17]: 25.7 µM (active)

c1ccc(-c2ccccc2)cc1
outcome [1]: inactive
outcome [2]: inactive
outcome [3]: inactive
outcome [4]: inactive
AC50 [18]: 81.8 µM (active)
outcome [5]: inactive
outcome [6]: inactive
outcome [7]: inactive
outcome [8]: inactive
outcome [9]: inactive
outcome [10]: inactive
outcome [12]: inactive
outcome [13]: inactive
outcome [14]: inactive
outcome [15]: inactive
outcome [16]: inactive

ClC1=C(Cl)[C@]2(Cl)[C@@H]3[C@@H]4C[C@@H]([C@H]5O[C@@H]45)[C@@H]3[C@@]1(Cl)C2(Cl)Cl
outcome [1]: inactive
outcome [2]: inactive
outcome [3]: inactive
outcome [4]: inactive
AC50 [18]: 1.04 µM (active)
outcome [5]: inactive
outcome [6]: inactive
outcome [7]: inactive
outcome [8]: inactive
outcome [10]: inactive
outcome [12]: inactive
outcome [19]: inactive
outcome [13]: inactive
outcome [14]: inactive
outcome [15]: inactive
AC50 [16]: 46.5 µM (active)

CCNc1nc(NC(C)C)nc(SC)n1
outcome [1]: inactive
outcome [2]: inactive
outcome [3]: inactive
outcome [4]: inactive
outcome [5]: inactive
outcome [6]: inactive
outcome [7]: inactive
outcome [8]: inactive
outcome [11]: inactive
outcome [12]: inactive
outcome [19]: inactive
outcome [13]: inactive
outcome [14]: inactive
outcome [15]: inactive
outcome [16]: inactive
outcome [17]: inactive

Cc1ccccc1[N+](=O)[O-]
outcome [1]: inactive
outcome [2]: inactive
outcome [3]: inactive
outcome [4]: inactive
outcome [18]: inactive
outcome [5]: inactive
outcome [6]: inactive
outcome [7]: inactive
outcome [8]: inactive
outcome [10]: inactive
outcome [12]: inactive
outcome [13]: inactive
outcome [14]: inactive
outcome [16]: inactive
outcome [17]: inactive
